# Compounds with a hit are over-represented: about 14% of the library has one in this group of screens.
# Pf growth 96h: P. falciparum growth inhibition at 96 hour, primary screen for plastid delayed-death inhibitors; P. falciparum luciferase reporter growth, 96 h; 6.9% of 320,000 active; AID 504834; Potency, µM (top dose mostly 28.7 µM), most hits filed as inhibitors
#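 Two parasite generations (96 h, 37 C, 5% CO2) of compound exposure in infected erythrocytes (0.05% parasitemia, 2% hematocrit). Luciferase-reporter P. falciparum; decreased luminescence indicates inhibited growth, aimed at apicoplast-acting delayed death.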
# HCMV antiviral: blocks human cytomegalovirus replication | AID 1259415 | HFF cells, HCMV-luciferase reporter, 72 h; stronger effect = lower value | activity change, negative = inhibition, % at 57.5 µM | 4.5% of 410,000 active; in the data active = activity change below about -60%; inconclusive = no clear call, values can overlap the other calls; inactive = above about -39%
#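 Human foreskin fibroblasts infected with luciferase-reporter HCMV at MOI 1 PFU/cell, compounds at two doses. Luciferase measured 72 h post infection; normalized to buffer-only basal and Salinomycin (10uM) controls.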
# MARV entry inh: Marburg virus entry inhibition; Marburg virus pseudotyped entry inhibition, cell reporter; 1.8% of 300,000 active; Potency, µM (doses to about 37.8 µM), hits mostly inhibitors; calls by dose curve; tested in HEK293 cells
# Pf growth 48h: inhibits P. falciparum growth in the first generation, 48 h; P. falciparum luciferase growth in erythrocytes, 48 h; Potency, µM (top dose mostly 28.7 µM), most hits filed as inhibitors; 5.9% of 310,000 active; AID 504832
#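 Here the parasites carry a stable luciferase gene and grow inside erythrocytes in Albumax-based RPMI medium with compound for one erythrocytic cycle. Activity is scored as loss of luminescent signal.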
# Lassa entry inh: blocks Lassa virus binding to or entry into cells. Lassa virus pseudotype entry inhibition, cell reporter. Potency, µM (top dose mostly 37.9 µM), hits mostly inhibitors. 1.2% of 300,000 active. AID 540256; calls by dose curve; tested in HEK293 cells; also: nearly all actives have a fitted effect of over 50% in size
# HCV inh: blocks hepatitis C virus. Potency, µM (doses to about 41.8 µM), actives largely listed as inhibitors. Huh7.5.1 HCVcc-Cre infection, luciferase reporter, 44 h. 3.4% of 340,000 active
#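 Whole-lifecycle infectious HCVcc-Cre system; cells 1,000/well, compound then virus (~0.5 moi) added 4 h after plating, 44 h culture. Luciferase read 15 sec following 15 min substrate incubation, room temp.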
# Numbers stand for hits; 0 = inactive; ? = inconclusive; - = not tested or not shown; [ ] = another dose, or the depositor's remark. Unless noted, calls follow the shape of the dose curve; as a rule, active = well fitted inhibition curve with a large enough effect; inconclusive = small, poorly fitted or top-dose-only effect, or another doubt; inactive = no such curve, though single readings can be large or run the other way.
SMILES,Pf growth 96h,HCMV antiviral,MARV entry inh,Pf growth 48h,Lassa entry inh,HCV inh
Cc1ccc(OC[C@H](O)CNS(=O)(=O)c2ccccc2C(=O)O)cc1,-,-,0,-,-,-
COc1cc(CN(C)c2ccc(S(=O)(=O)N3CCCC3)cn2)ccc1OC(F)F,?,0,?,15µM,?,?
C=CCn1c(SCCOc2ccc(OC)cc2)nnc1C(C)NC(=O)c1ccc(OC)cc1 (stereo not drawn),6.6µM,0,0,-,0,0
COc1ccc(CCNC(=O)CCCn2c(=O)c3cccn3c3cccnc32)c(OC)c1,10µM,0,-,?,-,?
CCOC(=O)CSc1nnc2c(n1)C1(C)CCC2C1(C)C (stereo not drawn),3.29µM,0,0,0,0,0
COc1ccc(C(=O)N/N=C/c2cc(Br)ccc2O)cc1OC,?,-97,8.9µM,?,2.5µM,11µM
CCOC(=O)c1cc2c(=O)n3cccc(C)c3nc2n(CCOC)c1=NC(C)=O,6.6µM,0,0,?,0,0
Cn1c(O)c(C2=c3ccccc3=NC2=O)sc1=Nc1ccc(Cl)cc1,0,-67,?,0,0,0
Cc1ccc(C)c(C2=NNC(=O)CC2)c1,-,0,0,-,0,0
Oc1ccc(/C=N/N=C(c2ccccc2)c2ccccc2)c(O)c1O,?,?,?,?,?,0
C/C=C(\C)C(=O)OC1C(C)=C2C(C1OC(=O)CCCCC)C(C)(OC(C)=O)CC(OC(=O)CCC)C1(O)C2OC(=O)C1(C)O (stereo not drawn),2.9µM,-,-,4.1µM,-,-
CC1(C)Cc2c(C#N)c(SCC(=O)O)nc(N3CCOCC3)c2CO1,-,0,0,-,0,0
Cc1ccc(C(=O)c2cncc(Br)c2)cc1,0,-71,0,0,0,0
O=S(=O)(c1ccc2c(c1)CCCC2)N1CCNCC1,0,0,-,0,-,0
CCn1c(SCC(=O)Nc2sc3c(c2C#N)CCCC3)nnc1-c1ccncc1,?,0,0,?,0,?
COc1cccc(C(=O)N2N=C(c3ccccc3)CC2(O)C(F)(F)F)c1 (stereo not drawn),0,0,0,0,0,?
NNC(=O)c1nc[nH]c1C(=O)Nc1ccccc1,10µM,0,-,0,-,0
CCN(Cc1ccccc1)C(=O)c1[nH]c2ccc(OC)cc2c1C,0,0,0,0,0,0
O=C(COc1ccc(Br)cc1)N1CCN(Cc2ccc3c(c2)OCO3)CC1,0,0,0,0,0,?
COc1ccc(C2c3c(ncn(Cc4ccco4)c3=N)Oc3ccc4ccccc4c32)cc1 (stereo not drawn),?,0,?,?,?,?
Cc1ccc(S(=O)(=O)N2CCN(c3ccc(C(F)(F)F)cc3[N+](=O)[O-])CC2)cc1,0,-77,8.9µM,?,?,?
CCN(CC)c1cc2c(c3c1ccn3C)C1CCC2C1 (stereo not drawn),-,0,-,-,-,-
COc1ccc(CCn2c(=S)[nH]c3ccc(N4CCOCC4)cc3c2=O)cc1OC,?,0,0,10µM,?,?
COc1ccc2c(c1)N(C(=O)CN1C(=O)C3CCCCC3C1=O)C(C)(C)C=C2C (stereo not drawn),0,0,0,12µM,0,0
Clc1ccc(Nc2nc(-c3ccccc3)c3ccccc3n2)c(Cl)c1,-,0,-,-,0,-
SMILES,Pf growth 96h,HCMV antiviral,MARV entry inh,Pf growth 48h,Lassa entry inh,HCV inh
COc1cc(OC)c2cc(C(=O)N/N=C/c3cccc(OC)c3O)[nH]c2c1,?,-104,4.5µM,?,?,8.9µM
Cn1c(SCC(=O)N2CCCc3ccccc32)ncc(C(=O)Nc2ccc(Cl)cc2)c1=O,-,0,-,-,0,-
CC[C@]12c3[nH]c4cc(-c5ccco5)ccc4c3CCN1C(=O)[C@@H](CC(=O)NCCCN(C)C)C[C@@H]2C(=O)N1CCN(C(=O)c2ccco2)CC1,-,0,-,-,-,0
N#Cc1cc(-c2ccccc2)nc(Oc2ccccc2)n1,0,?,-,0,-,10µM
COc1ccc(Nc2nc(-c3ccc(C)cc3)nc3ccccc23)c(OC)c1,-,0,-,-,0,-
Cc1ccc(N=C(NO)c2nonc2N)c(C)c1,0,0,0,0,0,0
O=C(/C=C/c1cccc([N+](=O)[O-])c1)NCCSCc1ccccc1Cl,2.94µM,0,0,0,0,0
Cc1ccccc1OCC(O)CN1CCN(CC(O)COc2ccccc2C)C(C)C1 (stereo not drawn),?,0,?,9.3µM,?,0
COc1ccc(N2CCN(C(c3cccc(OC)c3OC)c3nnnn3C3CCCC3)CC2)cc1 (stereo not drawn),0,0,?,?,2.8µM,?
O=C(Oc1ccc(/C=N/NC(=O)c2ccccn2)cc1)c1cccc(F)c1,-,0,0,-,0,0
CC(C)(C)[C@]1(O)CCN2CC3c4ccccc4CCc4cccc(c43)[C@@H]2C1 (stereo partly drawn),12µM,-,4.5µM,13µM,-,-
COc1ccccc1CNC(=O)C1CCCN(c2nnc(-n3c(C)ccc3C)s2)C1 (stereo not drawn),-,0,0,-,0,-
Cc1onc(-c2ccccc2)c1C(=O)N/N=C/c1ccc([N+](=O)[O-])s1,?,0,?,12µM,?,?
CCCCc1oc2ccc(NS(C)(=O)=O)cc2c1C(=O)c1ccc(OCCCN(CCCC)CCCC)cc1,-,-82,-,-,-,-
COc1ccccc1-c1noc(-c2ccc(NCc3ccco3)c([N+](=O)[O-])c2)n1,-,0,0,-,0,-
COC(=O)c1cn(NC(=O)C2CCCO2)c(=O)c2ccccc12 (stereo not drawn),11.7µM,0,0,0,0,0
CC12CCC(c3nnc(SCc4ccc(Cl)cc4)nc31)C2(C)C (stereo not drawn),4.15µM,0,0,0,?,0
CCN1CC(CN(C)Cc2nc(-c3cccs3)no2)CC1=O (stereo not drawn),12µM,0,?,0,0,0
Cc1ccc(C(=O)Nc2ccc3ncccc3c2)cc1,0,-63.6,?,0,?,0
CN1CCN(Cc2ccc3ccccc3c2)CC1,12µM,0,-,?,-,0
COC(=O)CCc1c(C)c(C(=O)c2cc(OC)c(OC)c(OC)c2)c2ccccn12,?,0,-,10µM,-,0
CC1CCN(C(=O)c2ccc(COc3ccccc3Cl)o2)CC1,10µM,0,0,?,0,0
c1ccc(CSc2ccc3nnc(-c4ccccn4)n3n2)cc1,?,0,?,?,0,0
Cc1c(C(=O)N2CCC(C)CC2)c(S(=O)(=O)N2CCN(c3cccc(Cl)c3)CC2)c(C)n1C,-,0,-,-,0,-
CN(CC(=O)Nc1ccc(Cl)cc1)C(=O)c1cccc(S(=O)(=O)N(C)C)c1,10µM,0,0,?,?,0
SMILES,Pf growth 96h,HCMV antiviral,MARV entry inh,Pf growth 48h,Lassa entry inh,HCV inh
C/C=C(\C)C(=O)NCCN1C2=NC[C@@H](Cc3ccccc3)N2C[C@@H]1Cc1ccc(OC)cc1,-,0,-,-,-,0
COc1ccc(-n2nc(C(=O)N3CCCCC3C)c3c4ccccc4n(C)c3c2=O)cc1Cl (stereo not drawn),-,0,0,-,0,-
Cc1ccc(-n2cc(CN3CCN(c4ccccn4)CC3)c(-c3ccc(F)cc3)n2)cc1,0,0,?,9.3µM,?,?
C(=C\c1ccccc1)/CN1CCN(C(c2cc3ccccc3o2)c2nnnn2Cc2ccccc2)CC1 (stereo not drawn),-,0,-,-,-,-
CCOC(=O)c1c(C)c2c(=O)[nH]cnc2n1-c1ccccc1,0,-62.1,-,-,-,0
CCC(Cc1ccccc1)NC(=O)c1ccc2nc(N3CCC(C)CC3)sc2c1 (stereo not drawn),-,0,?,-,0,-
Cc1sc(N/N=C/c2cccnc2)nc1-c1ccc(Cl)cc1,0,0,?,13µM,?,?
